JMJD2A Tudor: qHTS Assay for Inhibitors of JMJD2A-Tudor Domain. AlphaScreen JMJD2A-Tudor / H3K4me3 peptide binding. Potency, µM (titrated, usually from 114 µM), for inactives: top-dose activity change, negative = inhibition, actives largely listed as inhibitors. hit rate 4.4% among 390,000; also: potency is read from the fitted curve at half-maximal effect; % is scaled to controls: 0 for no effect and ±100 for the full control effect; nearly all actives have a fitted effect of over 50% in size
HP1b chromo inh: HTS for Inhibitors of HP1-beta Chromodomain Interactions with Methylated Histone Tails. AlphaScreen HP1-beta / biotin-H3K9me3 peptide binding. Potency, µM (highest dose often 114 µM), inactives show top-dose activity change, negative = inhibition, usual class: inhibitors. hit rate 0.56% among 390,000. AID 540317, 2011; also: potency is read from the fitted curve at half-maximal effect; nearly all actives have a fitted effect of over 70% in size
Target sequence (P83916 whole entry, looked up): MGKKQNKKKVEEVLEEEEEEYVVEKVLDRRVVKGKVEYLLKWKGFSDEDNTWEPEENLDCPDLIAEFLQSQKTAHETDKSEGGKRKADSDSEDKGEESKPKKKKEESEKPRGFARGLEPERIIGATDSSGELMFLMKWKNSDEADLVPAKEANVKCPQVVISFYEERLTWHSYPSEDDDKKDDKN
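Compound inhibition of the preformed complex between 50 nM HP1-beta and 50 nM biotinylated H3K9me3 peptide was read by AlphaScreen. Buffer was PBS pH 7.4 with 0.01% Tween-20. Incubations ran 30 min at room temperature, with 10 ug/mL donor/acceptor beads.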
PI5P4K alpha inh: qHTS for Inhibitors of phosphatidylinositol 5-phosphate 4-kinase (PI5P4K) | PI5P4Kalpha enzyme, ADP-Glo luminescence, 60 min; hits give low values | max response, % | hit rate 1.2% among 330,000 | AID 652105, 2013; active = max response of -50% or lower; inconclusive = between -30% and -50%; inactive = -30% or higher; also: value at the top dose of about 77 µM; % is scaled to controls: 0 for no effect and ±100 for the full control effect
Target sequence (P48426 whole entry, looked up): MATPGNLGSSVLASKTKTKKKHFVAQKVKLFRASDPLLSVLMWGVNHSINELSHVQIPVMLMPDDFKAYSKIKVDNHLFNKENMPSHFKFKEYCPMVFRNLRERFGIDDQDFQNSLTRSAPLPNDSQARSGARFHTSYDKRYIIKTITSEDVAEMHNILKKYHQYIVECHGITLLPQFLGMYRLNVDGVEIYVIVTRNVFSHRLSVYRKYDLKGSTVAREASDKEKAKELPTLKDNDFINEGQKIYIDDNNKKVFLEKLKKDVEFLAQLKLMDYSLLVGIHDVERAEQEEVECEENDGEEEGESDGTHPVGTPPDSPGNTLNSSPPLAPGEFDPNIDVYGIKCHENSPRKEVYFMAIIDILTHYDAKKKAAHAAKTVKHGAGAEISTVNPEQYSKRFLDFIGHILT
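Enzyme plus substrate dispensed, test compounds pinned in, then ATP (5 microM final) added. After 60 min at RT, ADP-Glo reagent 1 for 45 min and reagent 2 for 30 min preceded luminescence imaging.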
L3MBTL1 inh: qHTS Assay for the Inhibitors of L3MBTL1 | Lethal(3)malignant brain tumor-like protein 1 (Homo sapiens), Q9Y468 | AlphaScreen L3MBTL1–H3K9me1 peptide binding | Potency, µM (doses to about 57.1 µM), for inactives: at the top dose activity, negative = inhibition, hits mostly inhibitors | hit rate 0.66% among 230,000 | AID 485360, 2010; also: potency is read from the fitted curve at half-maximal effect; % is scaled to controls: 0 for no effect and ±100 for the full control effect; nearly all actives have a fitted effect of over 60% in size
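L3MBTL1 50 nM + b-AHA-H3(1-15)K9me1 75 nM, 30 min RT; compound added, 30 min RT; streptavidin donor/Ni-chelate acceptor beads 10 ug/mL each final, 30 min RT dark; AlphaScreen read.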
JMJD2E inh: qHTS Assay for Inhibitors of Human Jumonji Domain Containing 2E (JMJD2E); Potency, µM (doses to about 57.1 µM), for inactives: at the top dose activity change, negative = inhibition, actives largely listed as inhibitors; AID 2147, 2009; JMJD2E catalytic domain, FDH-coupled NADH fluorescence (FDH is formaldehyde dehydrogenase); Lysine-specific demethylase 4E (Homo sapiens), B2RXH2; hit rate 1.6% among 230,000; active = well fitted inhibition curve with a large enough effect, not every such curve was filed as active; inconclusive = small, poorly fitted or top-dose-only effect, or another doubt; inactive = no such curve, though single readings can be large or run the other way;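 also: potency is read from the fitted curve at half-maximal effect; 0% = wells with enzyme and -100% = buffer wells without enzyme; nearly all actives have a fitted effect of over 50% in size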
BAZ2B block: qHTS Assay for Inhibitors of BAZ2B; hit rate 4.4% among 360,000; Bromodomain adjacent to zinc finger domain protein 2B (Homo sapiens), Q9UIF8; Potency, µM (top dose mostly 114 µM), inactives show at the highest dose activity change, negative = inhibition, most hits filed as inhibitors; AlphaScreen BAZ2B-H3K14Ac peptide displacement; AID 504333, 2011; also: potency is read from the fitted curve at half-maximal effect; % is scaled to controls: 0 for no effect and ±100 for the full control effect; nearly all actives have a fitted effect of over 60% in size
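In this displacement format the biotinylated H3(5-23) peptide acetylated at Lys14 serves as ligand at 50 nM, with BAZ2B at 50 nM in PBS pH 7.4 containing 0.01% Tween-20. Donor and acceptor beads are 10 ug/mL final.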
Numbers without * were called inactive; [ ] = another dose, or the depositor's remark. An excerpt weighted towards active compounds, which were near 5.7% of everything screened. Unless noted, calls follow the shape of the dose curve; as a rule, active = well fitted inhibition curve with a large enough effect; inconclusive = small, poorly fitted or top-dose-only effect; inactive = no such curve, though single readings can be large or run the other way.

C/C(=N\NC(=O)c1cc2ccccc2cc1O)c1ccccn1 was read as JMJD2A Tudor 18µM*, HP1b chromo inh 20%[57 µM], PI5P4K alpha inh -54* and BAZ2B block 10µM*.
O=C(CN1CCN(Cc2ccccc2Cl)C1=O)NCc1ccccc1Cl was read as JMJD2A Tudor -1%, HP1b chromo inh 44% and BAZ2B block 3%.
For Cc1ccc(C2C3=C(CC(C)(C)CC3=O)Nc3[nH]c(=S)[nH]c(=O)c32)cc1 (stereo unspecified) the results were JMJD2A Tudor 89µM*, HP1b chromo inh 29%, PI5P4K alpha inh -25, L3MBTL1 inh -4%, JMJD2E inh inconclusive and BAZ2B block inconclusive.
Cc1ccc2onc(CC(=O)N3CCN(c4ccc(F)cc4)CC3)c2c1 was read as JMJD2A Tudor inconclusive, HP1b chromo inh -17% and BAZ2B block -32%.
For CCOc1ccc(C2=Nn3c(nnc3-c3ccccn3)SC2)cc1 the results were JMJD2A Tudor 35µM*, HP1b chromo inh 46%, PI5P4K alpha inh -5, L3MBTL1 inh inconclusive, JMJD2E inh -4% and BAZ2B block 20µM*.
For COc1cccc(CN2CCC(N(CCc3ccccc3)Cc3ccccc3)CC2)c1OC the results were JMJD2A Tudor 0.89µM*, HP1b chromo inh inconclusive, PI5P4K alpha inh 1, L3MBTL1 inh -3%, JMJD2E inh inconclusive and BAZ2B block 50µM*.
CCN(CC)c1ccc(-c2n[nH]c(=S)n2-c2ccccc2)cc1 was read as JMJD2A Tudor 20µM*, HP1b chromo inh -3%, PI5P4K alpha inh -14, L3MBTL1 inh -17%, JMJD2E inh inconclusive and BAZ2B block -38%.
Screening COc1ccc(NC2CCCN(C(=O)CCC(=O)c3ccc(F)cc3)C2)cc1 (stereo unspecified) returned JMJD2A Tudor inconclusive, HP1b chromo inh -34%, PI5P4K alpha inh -6 and BAZ2B block 40µM*.
For CC1=C(c2ccc(Cl)cc2)S(=O)(=O)NC1=NCc1ccc(C)cc1 the results were JMJD2A Tudor -35%, HP1b chromo inh -2% and BAZ2B block -33%.
Cc1ccc(-c2cc(-c3ccccc3[N+](=O)[O-])[nH]n2)c(O)c1 was read as JMJD2A Tudor inconclusive, HP1b chromo inh -6%, L3MBTL1 inh -9%, JMJD2E inh 4% and BAZ2B block inconclusive.
For CCOc1ccc(NC2CCCCC2NS(=O)(=O)c2ccccc2)cc1 (stereo unspecified) the results were JMJD2A Tudor 56µM*, HP1b chromo inh inconclusive, PI5P4K alpha inh 13 and BAZ2B block 45µM*.
For COc1cccc(-n2c(SCC(=O)Nc3nnc(C)s3)nc3c([nH]c4ccccc43)c2=O)c1 the results were JMJD2A Tudor 50µM*, HP1b chromo inh 26%[57 µM] and BAZ2B block 2%.
COC(Cc1nnc(SC)n1-c1ccc(Cl)cc1)OC was read as JMJD2A Tudor -16%, HP1b chromo inh 4%, L3MBTL1 inh -12%, JMJD2E inh 5% and BAZ2B block 5%.
Screening CCc1ccccc1NC(=O)Cc1ccc(-n2c(C)nc3cccnc32)cc1 returned JMJD2A Tudor 10%, HP1b chromo inh 28% and BAZ2B block -12%.
For CCCCn1cc(S(=O)(=O)c2cc(C)ccc2C)c(=O)c2cc(F)c(N3CCC(C)CC3)cc21 the results were JMJD2A Tudor -16%, HP1b chromo inh 12% and BAZ2B block 3%.
`Cc1cccc(N2CCN(C(=O)Cn3nc(C)c4sc5ccccc5c4c3=O)CC2)c1C` gave JMJD2A Tudor -25%, HP1b chromo inh 47% and BAZ2B block -14%.
For COCCSc1ccccc1C(=O)Nc1ccc(Br)cc1 the results were JMJD2A Tudor 11%, HP1b chromo inh 37%, PI5P4K alpha inh -5, L3MBTL1 inh 4%[11.4 µM], JMJD2E inh -14% and BAZ2B block -19%.
O=C(CN1C(=O)NC2(CCCCC2)C1=O)Nc1nc2c(F)cc(F)cc2s1 was read as JMJD2A Tudor -20%, HP1b chromo inh 22%, PI5P4K alpha inh -50*, L3MBTL1 inh -6% and BAZ2B block 4%.
For Oc1ccc(N=Nc2c(O)ccc3ccccc23)cc1 the results were JMJD2A Tudor 10µM*, HP1b chromo inh inconclusive, L3MBTL1 inh 18µM*, JMJD2E inh -16% and BAZ2B block 6.3µM*.
For CNc1ccc(Br)cc(C(=O)/C=C/c2cc(OC)ccc2OC)c1=O the results were JMJD2A Tudor 25µM*, HP1b chromo inh -30%, PI5P4K alpha inh -28, L3MBTL1 inh 14µM*, JMJD2E inh inconclusive and BAZ2B block 28µM*.
CCOC(=O)N1CCN(C(=O)Cn2ncc3ccccc32)CC1 was read as JMJD2A Tudor 79µM*, HP1b chromo inh -6%, PI5P4K alpha inh -20, L3MBTL1 inh -5%, JMJD2E inh 11% and BAZ2B block 12%.
For O=C(COC(=O)c1ccc(NS(=O)(=O)c2cccs2)cc1O)NCc1ccccc1 the results were JMJD2A Tudor -12%, HP1b chromo inh 26%, PI5P4K alpha inh inconclusive, L3MBTL1 inh 38%, JMJD2E inh 0% and BAZ2B block -9%.
Screening COc1cc(OC)c(N(C)C(=O)CSc2c3c(nc4ccc(Cl)cc24)CCCC3)cc1Cl returned JMJD2A Tudor -35% and HP1b chromo inh 18%.
`COc1ccc(S(=O)(=O)NCC(=O)O)cc1C(=O)NC1CCCCC1` gave JMJD2A Tudor -7%[57.1 µM], HP1b chromo inh 43%, PI5P4K alpha inh -9, L3MBTL1 inh 35%, JMJD2E inh -12% and BAZ2B block 49%.
For CCc1ccccc1Nc1nc2cc(Cl)c(Cl)cc2nc1-n1nc(C)cc1C the results were JMJD2A Tudor 6%, HP1b chromo inh 34% and BAZ2B block 14%.

Screens as filed in PubChem.
